Shown are actives, neighbours in structure and some others; about 2.3% of the full set was active somewhere.
USP1-UAF1 inh: blocks the human USP1/UAF1 deubiquitinase complex | 0.23% of 390,000 active | recombinant USP1/UAF1, Ub-Rhodamine cleavage fluorescence | O94782 | Potency, µM (doses to about 57.1 µM), without a hit: at the top dose activity change, negative = inhibition, actives largely listed as inhibitors; note: potency is the fitted concentration of half-maximal effect; nearly all actives have a fitted effect of over 60% in size
Target sequence (O94782 whole entry, looked up): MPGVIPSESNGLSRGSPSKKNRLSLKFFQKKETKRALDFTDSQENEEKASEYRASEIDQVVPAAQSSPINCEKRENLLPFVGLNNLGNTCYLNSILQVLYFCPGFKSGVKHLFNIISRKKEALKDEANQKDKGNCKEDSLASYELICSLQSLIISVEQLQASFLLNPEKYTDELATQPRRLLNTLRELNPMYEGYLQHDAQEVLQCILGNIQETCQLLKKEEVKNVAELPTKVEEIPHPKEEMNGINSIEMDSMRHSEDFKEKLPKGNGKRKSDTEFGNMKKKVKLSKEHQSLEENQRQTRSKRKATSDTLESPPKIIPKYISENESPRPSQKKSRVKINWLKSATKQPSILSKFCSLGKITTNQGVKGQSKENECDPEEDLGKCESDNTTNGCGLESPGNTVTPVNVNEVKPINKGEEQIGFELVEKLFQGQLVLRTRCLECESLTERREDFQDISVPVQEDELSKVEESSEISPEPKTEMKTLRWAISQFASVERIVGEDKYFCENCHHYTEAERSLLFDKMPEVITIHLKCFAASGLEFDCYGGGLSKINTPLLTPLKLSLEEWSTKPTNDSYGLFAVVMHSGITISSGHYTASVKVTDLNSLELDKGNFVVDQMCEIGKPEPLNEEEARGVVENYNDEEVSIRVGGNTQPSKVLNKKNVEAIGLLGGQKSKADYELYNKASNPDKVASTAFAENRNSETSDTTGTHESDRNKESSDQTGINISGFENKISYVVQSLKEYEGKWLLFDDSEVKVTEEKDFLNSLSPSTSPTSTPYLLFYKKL
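1 nM enzyme complex + cpd, 15 min RT; start with Ub-Rho 150nM final; kinetic fluorescence ex 480/em 540, 6 reads q60 s. Buffer 50mM HEPES pH 7.8, 0.5mM EDTA, 0.1 mg/ml BSA, 1mM TCEP, 0.01% Tween-20.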
Tau fluor cs: counter-screen for tau fibril formation inhibitors. tau K18 P301L Alexa594 fluorescence, heparin fibrillization. Potency, µM (highest dose often 57.7 µM), without a hit: top-dose activity change, negative = decrease. 0.93% of 280,000 active. AID 1463; note: potency is the fitted concentration of half-maximal effect; nearly all actives have a fitted effect of over 55% in size
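Human tau K18 P301L (15 uM unlabeled, 0.24 uM Alexa 594-labeled) in 100 mM sodium acetate pH 7 with 20 uM heparin, 6 hr at 37 C. ThT 30 uM added, 1 hr ambient; Alexa 594 FP and total fluorescence read at 555/632 nm.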
Tau fibril FP: tau fibrillization inhibition (FP). K18 P301L tau heparin fibrillization, Alexa594 FP, 6 h. 0.39% of 280,000 active. Potency, µM (titrated, usually from 57.7 µM), for inactives: at the top dose activity, negative = inhibition, usual class: inhibitors. AID 1468. P10636; note: potency is the fitted concentration of half-maximal effect; nearly all actives have a fitted effect of over 55% in size
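Human tau K18 […] P301L fragment, 15 uM unlabeled plus 0.24 uM Alexa 594-labeled tau (final), with compound and 20 uM heparin in 100 mM sodium acetate pH 7; 6 hr at 37 C, then Alexa 594 FP read.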
Tau fibril ThT: inhibitors of human tau fibril formation, thioflavin T binding; Potency, µM (doses to about 57.4 µM), for inactives: at the top dose activity, negative = inhibition, most hits filed as inhibitors; P10636; 2.1% of 270,000 active; recombinant tau K18 P301L (four-repeat tau fragment), heparin-induced fibrillization, ThT fluorescence; note: potency is the fitted concentration of half-maximal effect; nearly all actives have a fitted effect of over 55% in size
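Recombinant human tau K18 fragment […] carrying P301L, 15 uM unlabeled plus 0.24 uM Alexa 594-labeled, was fibrillized with 20 uM heparin in 100 mM sodium acetate pH 7 for 6 hr at 37 C; 30 uM ThT fluorescence read after 1 hr.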
Coupling enz: inhibits coupling enzyme system, counter-screen for aldolase hits; coupling enzyme system counterscreen, AmpLite Red fluorescence; activity change, negative = inhibition, % at 58.2 µM, hits read low; 0.67% of 290,000 active; AID 2472; in the data active = activity change below about -30%
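Counterscreen lacking aldolase: glyceraldehyde-3-phosphate coupling-enzyme reagent preincubated 10 min at RT with compound (at 57.5 uM final), then substrate/coupling system with AmpLite Red added; fluorescence read at 525/598 nm after 20 min RT.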
* = called active by the depositor; ? = inconclusive; . = no result given; ! = not active in a repeat; [ ] = remark or other dose. Unless noted, calls come from the whole dose curve; as a rule, active = well fitted curve in the direction sought with a large enough effect; inconclusive = small, poorly fitted or top-dose-only effect, or another doubt; inactive = no such curve, though single readings can be large; an effect the other way counts as inactive or inconclusive. % is set by controls: 0 for no effect and ±100 for the full control effect.

SMILES	USP1-UAF1 inh	Tau fluor cs	Tau fibril FP	Tau fibril ThT	Coupling enz
CCC(C)(C(=O)NC1CCCCC1)N(Cc1cccs1)C(=O)c1ccccn1 (configuration not stated)	?	-9.0%	-0.2%	-3.2%	4.8
COc1ccc(Cn2c(O)c(/C=N/NC(=O)c3cccnc3)c3ccccc3c2=O)cc1	31.6µM*	?	9.7%	?	-6.7
CCOc1ccc(NC(=O)CSc2ccc(-c3sc(-c4ccccc4)nc3C)nn2)cc1	-4.9%	?	-13.3%	?	.
CCN(c1ccc(C)cc1)S(=O)(=O)c1nnc(NC(=O)c2cccs2)s1	-11.4%	1.6%	-7.4%	5.2%	.
Cc1cc(NC(=O)c2cccn2-c2nnc(N3CCCCC3)s2)ccc1Br	-13.3%	-28.2%	-9.7%	-5.8%	.
COc1cc(Nc2ncc3c(n2)CCN(Cc2cc(Br)cs2)C3)cc(OC)c1	-22.9%	?	?	-16.7%	.
NC(=S)NNc1cccc2cccnc12	-16.9%	?	7.94µM*	3.55µM*	-36.4*
C=CC1=C2C=C(C3CC3)N(CCCOC(C)C)C=C2C(=O)C(C)(OC(=O)c2ccco2)C1=O (configuration not stated)	.	-4.9%[11.6 µM]	-4.0%[11.6 µM]	-12.3%[11.5 µM]	-32.4*
C/C(=N\Nc1cccc2cccnc12)c1ccc[nH]1	-2.6%	?	14.2%	4.47µM*	-2.2
COc1cccc(C(=O)Nc2cccc(C(=O)OCc3cc(=O)n4c(C)csc4n3)c2)c1	-9.3%	-7.3%	-14.1%	-6.6%	.
CCOC(=O)C1=C(C)n2c(s/c(=C/c3cccc([N+](=O)[O-])c3)c2=O)=NC1c1ccc(O)c(OC)c1 (configuration not stated)	-9.9%	?	-6.0%	14.1µM*	1.5
CC(C)Oc1cccc(NC(=O)C2CCN(S(=O)(=O)Cc3ccccc3)CC2)c1	-18.8%	-5.0%	-14.9%	-1.1%	.
Cc1cccc(Nc2c(-c3ccsc3)nc3nc(C)cc(C)n23)c1	-7.6%	-16.7%	3.2%	-14.9%	.
COc1cc(C(C)=O)ccc1Oc1ccc(S(=O)(=O)N2CCOCC2)cn1	1.5%	.	.	.	.
Cc1c2cc(O)c(=O)cc-2oc2cc(O)c(O)cc12	?	10µM*[quencher]	10µM*	3.16µM*	-53.8*!
Cc1[nH]c2ccccc2c1/C=N/NC(=S)NC(C)C	-15.3%	15.8µM*[quencher]	13.4%	?	-1.6
O=C(N/N=C/c1ccc([N+](=O)[O-])s1)c1ccccc1	-16.2%	-18.6%	4.3%	?	-2.0
CC(C)NC(=S)N/N=C/c1c[nH]c2ccccc12	-4.0%	?	?	?	-1.8
O=[N+]([O-])c1cccc(-c2csc(N/N=C/c3cccc(O)c3)n2)c1	9.4%	7.94µM*[quencher]	-4.6%	6.31µM*	1.5
CC(C)=CCC1=C(O)c2ccccc2C(=O)C1=O	.	?	?	28.2µM*	-60.9*
Oc1c(Br)cc(Br)cc1C=Nc1ccc2c(c1)OCCO2	?	-16.2%	?	11.2µM*	-6.3
Cc1ccc(NC(=O)CCC(=O)OC(C(=O)c2ccc(C)c(C)c2)c2ccccc2)c(C)c1 (configuration not stated)	-27.0%	-1.6%	2.2%	-0.3%	1.2
CCOC(=O)c1c(NC(=O)C(C)Sc2cn(CCNC(=O)c3ccccc3OC)c3ccccc23)sc2c1CCC2 (configuration not stated)	-6.3%	-11.2%	4.6%	?	.
C/C=C/C=C/C(=O)[C@@H]1[C@@H]([C@]2(C)OC(=O)C(C)=C2O)[C@H]2/C(=C(O)/C=C/C=C/C)C(=O)[C@]1(C)C(=O)C2(C)O (some centres not stated)	?	-3.5%	?	14.1µM*	-3.5
O=C1c2ccccc2C(=O)c2c(NCCCN(CCO)CCO)cccc21	-9.2%	?	1.3%	14.1µM*	0.1
SMILES	USP1-UAF1 inh	Tau fluor cs	Tau fibril FP	Tau fibril ThT	Coupling enz
Cc1ccc(NC(=O)C(OC(=O)c2ccc(O)cc2)c2ccccc2)cc1Cl (configuration not stated)	-22.6%	?	28.2µM*	12.1%	2.9
CC(C)(C)OC(=O)[C@H](Cc1ccccc1)NC(=O)c1nc[nH]c1C(=O)N[C@@H](Cc1ccccc1)C(=O)OC(C)(C)C	-18.6%	-18.7%	?	-6.1%	-10.6
CCOC(=O)c1c(C)[nH]c(C)c1S(=O)(=O)N1CCN(c2cccc(C(F)(F)F)c2)CC1	?	?	?	-11.7%	.
NC(=S)Cc1nc(-c2ccc(Cl)cc2)cs1	-31.1%	?	?	15.8µM*	0.6
Cc1c(O)c(CN2CCCC2)cc2c3c(c(=O)oc12)CCC3	-4.4%	-21.9%	?	12.6µM*	0.8
Cc1ccc(C)n1-c1cccc(N)c1	.	?	-11.5%	15.8µM*	-8.9
Cc1ccc(/C=N/Nc2nncc(-c3ccccc3)n2)o1	-15.0%	-14.4%	-2.6%	?	2.4
O=C(NCCn1cc(SCc2ccc(C(F)(F)F)cc2)c2ccccc21)c1ccccc1F	-25.6%	?	-14.8%	?	.
CCN(CC)CC(=O)Nc1cccc2c1C(=O)c1ccccc1C2=O	-22.0%	-23.7%	3.0%	-14.5%	-0.9
CCCn1nc([N+](=O)[O-])c(C(C#N)c2nc3ccccc3s2)c(Cl)c1=O (configuration not stated)	?	5.01µM*[quencher]	17.8µM*	3.98µM*	5.2
Cc1ccc(-n2ncc(C(=O)NCc3ccccn3)c2C2CCN(C(=O)OC(C)(C)C)CC2)cc1C	?	0.0%	-3.7%	-4.5%	.
COc1ccc(CN2C(=O)C(NC(=O)c3ccccc3OC)(C(F)(F)F)N=C2c2ccccc2)cc1 (configuration not stated)	-20.4%	?	-14.5%	-9.4%	.
O=C1CC(=O)c2c1cccc2[N+](=O)[O-]	.	5.62µM*[quencher]	?	.	-16.0
CCOc1ccccc1-c1ccc(C(=O)O)s1	.	-5.7%[126 µM]	-0.3%[126 µM]	-9.1%[126 µM]	9.7
CCOc1ccccc1CNC(=O)Cn1c(=O)c2cccn2c2ccc(F)cc21	1.3%	10.2%	-1.1%	?	.
O=C(Nc1ccccc1)Nc1csc2ccccc12	-25.5%	11.2µM*[quencher]	?	?	-4.5
O=C1N/C(=C/c2ccc(N3CCOCC3)o2)C(=O)N1c1ccccc1	-11.2%	3.0%	-15.9%	?	-8.0
O=C(Nc1cccnc1)c1cn(-c2ccccc2)nc1-c1cccs1	-3.6%	17.8µM*[quencher]	28.2µM*	7.4%	-0.9
CC(C)C[C@H](NC(=O)c1ccc(NCc2cnc[nH]2)cc1-c1cccc2ccccc12)C(=O)O	.	.	.	.	-2.3
O=C(Nc1cccnc1)Nc1ccccc1Cl	-17.2%	-3.5%	-0.2%	0.3%	-5.5
CCn1ccc2cc(OC)ccc2c1=S	-11.0%	1.6%	-5.3%	?	-83.0*
CCOc1ccc(NC(=O)c2c(NC(=O)c3ccccc3Br)sc3c2CCC(C)C3)cc1 (configuration not stated)	-11.9%	-22.7%	?	14.1µM*	.

High-throughput results: PubChem BioAssay, National Center for Advancing Translational Sciences (NCATS)
